{"source": "the supplement of paper PMC11383364"}
{"system": "SUM149", "test": "percent difference in area under dose-response curve of relative cell number, RPMI vs HPLM; higher = drug relatively more effective in HPLM than RPMI (negative = less effective in HPLM)", "settings": "treatment time: 72 h; dose range: 10-point, 1 nM to 20 µM; media compared: RPMI vs HPLM", "units": {"percent difference in area under dose-response curve": "%"}}
{"smiles": "Cn1cc(C2=C(c3ccc(Cl)cc3Cl)C(=O)NC2=O)c2ccccc21", "percent difference in area under dose-response curve": -0.391}
{"smiles": "Cc1cc(CS(=O)(=O)c2ccccc2)cc(OCc2ccc(CN3CCC[C@@H]3CO)cc2)c1", "percent difference in area under dose-response curve": 1.05}
{"smiles": "Cc1cccc(CC(=O)N2CCc3c2ccc(-c2cn(C)c4ncnc(N)c24)c3F)n1", "percent difference in area under dose-response curve": -5.2}
{"smiles": "Cc1[nH]c(/C=C2\\C(=O)Nc3ccc(S(=O)(=O)N(C)c4cccc(Cl)c4)cc32)c(C)c1C(=O)N1CCN(C)CC1", "percent difference in area under dose-response curve": -9.77}
{"smiles": "COc1cc2ncnc(Nc3ccc(F)c(Cl)c3)c2cc1OCCCN1CCOCC1", "note": "[Gefitinib]", "percent difference in area under dose-response curve": -2.1}
{"smiles": "COc1cc2nccc(Oc3ccc(NC(=O)C4(C(=O)Nc5ccc(F)cc5)CC4)cc3)c2cc1OC", "note": "[Cabozantinib_malate]", "percent difference in area under dose-response curve": 13.2}
{"smiles": "Cc1ccc(-n2nc(C(C)(C)C)cc2NC(=O)Nc2ccc(OCCN3CCOCC3)c3ccccc23)cc1", "percent difference in area under dose-response curve": -3.95}
{"smiles": "COCC[n+]1c2c(n(Cc3cnccn3)c1C)C(=O)c1ccccc1C2=O", "percent difference in area under dose-response curve": 15.7}
{"smiles": "CSc1cccc(Nc2ncc3cc(-c4c(Cl)cccc4Cl)c(=O)n(C)c3n2)c1", "percent difference in area under dose-response curve": 11.7}
{"smiles": "CC(C)C[C@H](NC(=O)[C@H](Cc1ccccc1)NC(=O)c1cnccn1)B(O)O", "note": "[Bortezomib]", "percent difference in area under dose-response curve": -29.8}
{"smiles": "O=C(NOCC1CC1)c1ccc(F)c(F)c1Nc1ccc(I)cc1Cl", "percent difference in area under dose-response curve": 4.08}
{"smiles": "O=C1[C@H](CC[C@H](O)c2ccc(F)cc2)[C@@H](c2ccc(O)cc2)N1c1ccc(F)cc1", "note": "[Ezetimibe]", "percent difference in area under dose-response curve": -5.77}
{"smiles": "CCOc1ccn(-c2ccc(F)cc2)c(=O)c1C(=O)Nc1ccc(Oc2ccnc(N)c2Cl)c(F)c1", "percent difference in area under dose-response curve": -1.99}
{"smiles": "COc1cc([C@@H]2c3cc4c(cc3[C@@H](O[C@@H]3O[C@@H]5CO[C@@H](C)O[C@H]5[C@H](O)[C@H]3O)[C@H]3COC(=O)[C@H]23)OCO4)cc(OC)c1O", "note": "[Etoposide]", "percent difference in area under dose-response curve": -22.4}
{"smiles": "CCNC(=O)c1noc(-c2cc(Cl)c(O)cc2O)c1-c1ccc(OC)cc1", "percent difference in area under dose-response curve": -12.2}
{"smiles": "Cn1cc(CNCC2CCN(c3ncc(C(=O)NO)cn3)CC2)c2ccccc21", "percent difference in area under dose-response curve": -19.7}
{"smiles": "CC(NC(=O)c1ccccc1/N=C/c1c(O)ccc2ccccc12)c1ccccc1", "note": "(centres undefined) [Sirtinol]", "percent difference in area under dose-response curve": -4.04}
{"smiles": "Cc1cn(-c2cc(NC(=O)c3ccc(C)c(Nc4nccc(-c5cccnc5)n4)c3)cc(C(F)(F)F)c2)cn1", "note": "[Nilotinib]", "percent difference in area under dose-response curve": -3.16}
{"smiles": "C=CCn1c(=O)c2cnc(Nc3ccc(N4CCN(C)CC4)cc3)nc2n1-c1cccc(C(C)(C)O)n1", "percent difference in area under dose-response curve": 0.0373}
{"smiles": "CC(C)(C)c1cnc(CSc2cnc(NC(=O)C3CCNCC3)s2)o1", "percent difference in area under dose-response curve": -3.83}
{"smiles": "CCCCCCNC(=O)n1cc(F)c(=O)[nH]c1=O", "note": "[Carmofur]", "percent difference in area under dose-response curve": -3.39}
{"smiles": "C=C1/C(=C\\C=C2/CCC[C@]3(C)[C@@H]([C@H](C)/C=C/[C@H](C)C(C)C)CC[C@@H]23)C[C@@H](O)C[C@@H]1O", "note": "[Doxercalciferol]", "percent difference in area under dose-response curve": -7.1}
{"smiles": "Nc1cc(C(F)(F)F)c(-c2cc(N3CCOCC3)nc(N3CCOCC3)n2)cn1", "percent difference in area under dose-response curve": -2.14}
{"smiles": "CC1=CC(=O)c2ccccc2C1=O", "note": "[Menadione]", "percent difference in area under dose-response curve": -3.63}
{"smiles": "Cn1cncc1[C@@](N)(c1ccc(Cl)cc1)c1ccc2c(c1)c(-c1cccc(Cl)c1)cc(=O)n2C", "note": "[Tipifarnib]", "percent difference in area under dose-response curve": -21.7}
{"smiles": "Nc1ccc(C(=O)Nc2cccc(-c3nc(N4CCOCC4)c4oc5ncccc5c4n3)c2)cn1", "percent difference in area under dose-response curve": 7.67}
{"smiles": "N#CC[C@H](C1CCCC1)n1cc(-c2ncnc3[nH]ccc23)cn1", "note": "[Ruxolitinib]", "percent difference in area under dose-response curve": -7.13}
{"smiles": "COc1cccc2c1C(=O)c1c(O)c3c(c(O)c1C2=O)C[C@@](O)(C(=O)CO)C[C@@H]3O[C@H]1C[C@H](N)[C@H](O)[C@H](C)O1", "note": "[Doxorubicin]", "percent difference in area under dose-response curve": -24.4}
{"smiles": "Nc1ccccc1NC(=O)c1ccc(CNc2nccc(-c3cccnc3)n2)cc1", "note": "[Mocetinostat]", "percent difference in area under dose-response curve": 0.546}
{"smiles": "CN1CCN(c2ccc3nc(-c4c(N)c5c(F)cccc5[nH]c4=O)[nH]c3c2)CC1", "note": "[Dovitinib]", "percent difference in area under dose-response curve": -0.391}
{"smiles": "CC(C)Oc1ccc(C(=O)N[C@H](CNC(=O)CN(C)C)Cc2ccc(-c3cn4cccc([C@H](C)O)c4n3)cc2)cc1Cl", "percent difference in area under dose-response curve": -23.9}
{"smiles": "Cc1c(NC(=O)OC[C@@H]2COCCN2)cn2ncnc(Nc3ccc4c(cnn4Cc4cccc(F)c4)c3)c12", "percent difference in area under dose-response curve": 3.34}
{"smiles": "CC1(C)CCC2=C(O1)c1ccccc1C(=O)C2=O", "note": "[beta_Lapachone]", "percent difference in area under dose-response curve": 0.097}
{"smiles": "NC(=O)CCCSc1nc(N)nc(-c2c(Cl)cc3c4c(cccc24)COC3)n1", "percent difference in area under dose-response curve": -19.2}
